Broadly, the viability is a read-out of living cells in per cent, often relative to untreated cells.

Results on 5 compounds are retold here after PubChem BioAssay AID741 (SRMLSC, 2007).

The assay can be described thus: MRP-overexpressing cell chemosensitization – dose response (AID 741). The settings on record: MRP-overexpressing cells, viability with/without cytotoxic drug; slope difference: measured here: slope difference tox minus reversal, stronger effect = higher value; toxicity enhancement factor: stronger effect = higher value; viability: measured here: viability series, compound alone, at 10 µM, stronger effect = lower value.

Inconclusive results are not listed. Active and inactive are the calls of the source. No stated cut-off is given here; in the data, active means toxicity enhancement factor above about 0.054; inconclusive means between about 0.00067 and that limit; inactive means weaker than that.

With `C=CCSc1nnc2n(CCc3ccccc3)c(=O)c3c4c(sc3n12)COC(C)(C)C4`, the slope difference came to 3.35, the toxicity enhancement factor is 0.116 (active) and the viability was found to be 71%.
Regarding `C=CCN1C(=O)/C(=C2/Sc3ccccc3N2C)SC1=Nc1c(C)n[nH]c1C`, the slope difference came out at 4.41, the toxicity enhancement factor was 0.241 (active) and the viability came to 66.9%.
The corresponding values for `Cc1ccc(-n2ncc3c(N4CCN(c5ccccc5)CC4)ncnc32)c(C)c1` are -1.27, -0.037 (inactive) and 27.4%.
In the case of `c1ccc2sc(N3CN(CCN4CCOCC4)CN(c4nc5ccccc5s4)C3)nc2c1`, the slope difference is -1.81, the toxicity enhancement factor is -0.0158 (inactive) and the viability amounted to 104%.
The corresponding values for `N#Cc1ccc(CSc2nnc(-c3cccs3)n2-c2ccccc2)cc1` are -0.904, -0.0117 (inactive) and 79%.
